BAZ2B inh: blocks human BAZ2B; Q9UIF8; AlphaScreen BAZ2B-H3K14Ac peptide displacement; Potency, µM (doses to about 114 µM), actives largely listed as inhibitors; 360,000 compounds, 4.4% hits; AID 504333; note: nearly all actives have a fitted effect of over 60% in size
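Complex of BAZ2B and biotin-H3K14Ac (50 nM apiece) forms over 30 min at RT, then faces library compounds up to 110 uM for another 30 min; AlphaScreen beads added, 20 min dark incubation, luminescence read.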
L3MBTL1 inh: inhibitors of human L3MBTL1; Potency, µM (series often up to 57.1 µM), usual class: inhibitors; Q9Y468; 230,000 compounds, 0.66% hits; AID 485360; AlphaScreen L3MBTL1–H3K9me1 peptide binding; note: nearly all actives have a fitted effect of over 60% in size
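First, the protein-peptide complex forms for 30 min at room temperature (L3MBTL1 50 nM, biotinylated H3K9me1 peptide 75 nM). Next, compounds are pin-transferred and incubated 30 min. Finally, AlphaScreen beads are added and read after 30 min.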
HP1b binding inh: blocks HP1-beta chromodomain binding to methylated histone tails; P83916; AlphaScreen HP1-beta / biotin-H3K9me3 peptide binding; Potency, µM (series often up to 114 µM), hits mostly inhibitors; 390,000 compounds, 0.56% hits; AID 540317; note: nearly all actives have a fitted effect of over 70% in size
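Compound inhibition of the preformed complex between 50 nM HP1-beta and 50 nM biotinylated H3K9me3 peptide was read by AlphaScreen. Buffer was PBS pH 7.4 with 0.01% Tween-20. Incubations ran 30 min at room temperature, with 10 ug/mL donor/acceptor beads.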
JMJD2A Tudor: inhibitors of human JMJD2A Tudor domain; Potency, µM (top dose mostly 114 µM), actives largely listed as inhibitors; AlphaScreen JMJD2A-Tudor / H3K4me3 peptide binding; 390,000 compounds, 4.4% hits; O75164; note: nearly all actives have a fitted effect of over 50% in size
Target sequence (O75164 whole entry, looked up, the tested form may be a part): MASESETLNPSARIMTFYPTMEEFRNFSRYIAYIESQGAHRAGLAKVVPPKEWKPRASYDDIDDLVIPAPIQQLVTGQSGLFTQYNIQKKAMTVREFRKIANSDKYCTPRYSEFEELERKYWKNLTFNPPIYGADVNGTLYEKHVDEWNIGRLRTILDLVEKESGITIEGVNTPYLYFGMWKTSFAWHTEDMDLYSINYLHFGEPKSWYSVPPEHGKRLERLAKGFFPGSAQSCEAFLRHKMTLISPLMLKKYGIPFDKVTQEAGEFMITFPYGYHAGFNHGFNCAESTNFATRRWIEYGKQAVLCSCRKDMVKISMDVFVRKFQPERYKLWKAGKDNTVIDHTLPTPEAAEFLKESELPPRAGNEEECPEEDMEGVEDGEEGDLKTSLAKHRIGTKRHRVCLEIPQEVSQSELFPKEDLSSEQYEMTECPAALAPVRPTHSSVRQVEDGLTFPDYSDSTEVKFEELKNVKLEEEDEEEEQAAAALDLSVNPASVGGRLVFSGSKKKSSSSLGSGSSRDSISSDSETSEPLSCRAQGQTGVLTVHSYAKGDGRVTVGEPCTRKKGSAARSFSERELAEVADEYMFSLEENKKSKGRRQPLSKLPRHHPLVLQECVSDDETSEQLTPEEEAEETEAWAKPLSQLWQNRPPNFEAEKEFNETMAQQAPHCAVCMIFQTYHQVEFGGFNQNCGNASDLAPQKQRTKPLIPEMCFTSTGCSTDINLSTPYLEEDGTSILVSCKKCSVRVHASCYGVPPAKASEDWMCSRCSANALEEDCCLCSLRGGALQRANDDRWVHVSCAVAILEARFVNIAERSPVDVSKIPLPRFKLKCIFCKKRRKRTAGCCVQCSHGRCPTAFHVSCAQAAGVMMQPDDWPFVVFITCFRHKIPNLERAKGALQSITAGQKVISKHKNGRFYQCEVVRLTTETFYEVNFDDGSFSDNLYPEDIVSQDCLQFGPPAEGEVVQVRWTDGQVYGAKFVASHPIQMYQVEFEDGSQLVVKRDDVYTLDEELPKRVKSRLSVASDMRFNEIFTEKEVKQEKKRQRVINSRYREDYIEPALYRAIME
G9a block: blocks human histone lysine methyltransferase G9a; 350,000 compounds, 8.8% hits; AID 504332; Q96KQ7; Potency, µM (titrated, usually from 102 µM), actives largely listed as inhibitors; G9a H3K9 monomethylation, AlphaScreen, 2 h; note: nearly all actives have a fitted effect of over 75% in size
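Using a bead-based AlphaScreen, monomethylated H3K9 product from 2 h room-temperature reactions (G9a 20 nM, peptide 500 nM, SAM 20 uM) was detected with 0.5 ug/mL rabbit anti-H3K9me1 antibody.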
A number is an active result; . = inactive; ? = inconclusive; / = not tested or not shown; [ ] = another dose, or the depositor's remark. Compounds with a hit are over-represented: about 11% of the library has one in this group of screens. Calls come from the whole dose curve; as a rule, active = well fitted inhibition curve with a large enough effect; inconclusive = small, poorly fitted or top-dose-only effect; inactive = no such curve, though single readings can be large or run the other way.

SMILES	BAZ2B inh	L3MBTL1 inh	HP1b binding inh	JMJD2A Tudor	G9a block
Cc1ccc(S(=O)(=O)Nc2ccc(O)c(S(=O)(=O)c3ccc(C)cc3)c2)cc1	.	/	.	.	/
Cc1c(O)ccoc1=O	.	.	.	28µM	.
CCOc1ccc(/C(O)=C2\C(=O)C(=O)N(c3cc(C)on3)C2c2ccccc2OC)cc1 (configuration not stated)	.	.	.	.	?
Cc1ccccc1NC(=O)c1sc2nc3c(c(-c4ccco4)c2c1N)CCC3	.	.	.	.[11.4 µM]	39.8µM
Cc1ccc(CNC(=O)CCCN2C(=O)CCn3nc(-c4cccn4C)cc32)cc1	?	/	.	.	.
Cc1ccc(C)c(Nc2nc(-c3cccnc3)cs2)c1	.	/	.	?	.[2.33 µM]
COc1cccc(C2C(C(=O)c3ccc(C)o3)=C(O)C(=O)N2CCN2CCOCC2)c1 (configuration not stated)	.	/	.	.	/
COc1ccc(S(=O)(=O)Nc2cc(C(C)C)c(O)cc2C)cc1	.	/	.	.	.[12.7 µM]
COC(=O)C1=C(C(=O)OC)C(C(=O)OC)C(C(=O)OC)C(C(=O)OC)(C(=O)OC)C(C(=O)OC)=C1C(=O)OC (configuration not stated)	/	/	50µM	89µM	/
COC(=O)CN1C(=S)N(c2ccc(OC)cc2)C(=O)/C1=C/c1ccc(N2CCOCC2)cc1	28µM	.[11.4 µM]	?	?	32µM
Cc1ccc2nc(SCC(=O)Nc3ncccn3)[nH]c2c1	?	/	.	.	/
O=C(O)c1cccc(N/N=C(\N=Nc2ccccc2)c2ccccc2)c1	14µM	?	35µM	40µM	?
Cc1nc2ccccn2c1-c1ccnc(=S)[nH]1	.	.	.	.	10µM
COc1ccc(CNC(=O)C(=O)NCC(c2cccs2)S(=O)(=O)c2ccc(C)cc2)cc1 (configuration not stated)	.	/	.	.	.
CC1CCCN(CCCOc2ccccc2-c2ccccc2)C1 (configuration not stated)	39.8µM	.[11.4 µM]	?	1.12µM	11.2µM
Cc1ccc2nc(-c3ccc(NC(=O)CCN4C(=O)c5ccccc5C4=O)cc3)sc2c1	.	.	.	.	44.7µM
COc1ccccc1Nc1nc(-c2sc(NC(=O)C(C)(C)C)nc2C)cs1	?	.	.	63µM	?
CCCC[C@H]1CCCO[C@@](C(=O)NCc2ccc(C)o2)(C(F)(F)F)C1	/	/	.	.	/
CCc1cc2c(=O)c(-c3nc4ccccc4n3C)coc2c(CN2CCCCC2C)c1O (configuration not stated)	45µM	/	.	.	.
COc1ccc(-c2cc(C(F)(F)F)nc(SCCC(=O)Nc3ccc(NC(C)=O)cc3)n2)cc1	.	/	.	.	.
C#CCOCCOCCOCCNc1nc(N2CCN(C(=O)[C@H](CCC(=O)O)n3cc(C(N)Cc4ccc(O)cc4)nn3)CC2)nc(N2CCN(C(=O)[C@H](CCCCN)n3cc(C(N)[C@H](C)CC)nn3)CC2)n1 (some centres not stated)	79µM	/	/	/	.[12.7 µM]
CCn1c(-c2cc(-c3ccc(OC(C)C)cc3)nc3ccccc23)n[nH]c1=S	.	/	.	.	28.2µM
O=C(Nc1cccc(Cl)c1Cl)c1ccc2c(c1)N(Cc1cccc(Cl)c1)C(=O)c1ccccc1S2=O (configuration not stated)	.	/	.	.	.
CCCN(CCC)C(=O)c1nn(C)c2c1CSc1ccccc1-2	.	/	.	.	.
Cc1ccc2nc(N3C(=O)C(O)=C(C(=O)c4ccc(C)o4)C3c3cccc(O)c3)sc2c1 (configuration not stated)	?	.	.	?	32µM
SMILES	BAZ2B inh	L3MBTL1 inh	HP1b binding inh	JMJD2A Tudor	G9a block
COc1ccccc1C(=O)NN1C(=O)/C(=C/c2cccn2C)SC1=S	8.9µM	.	/	/	/
Cc1ccc2c(Sc3ccc(Cl)cc3)c(C(=O)N3CCC(C)CC3)[nH]c2c1	.	/	.	.	.
N#Cc1nc(Cc2cccc3ccccc23)oc1NCc1ccc(F)cc1	?	.	?	?	25µM
C[C@]12CC[C@@H]3c4ccc(O)cc4[C@@H](O)C[C@H]3[C@@H]1CC[C@@H]2O	.	.	/	/	.
CN(C)CCC(=O)c1ccc(F)cc1	.	.	.	.[11.4 µM]	?
Cc1ccccc1CNC(=O)C(=O)NCC(c1cccs1)S(=O)(=O)c1ccc(Cl)cc1 (configuration not stated)	.	/	.	.	.
O=C(CSc1nc2ccccc2[nH]1)NCc1ccc2c(c1)OCO2	.	.	.	.	25.1µM
Cc1nc(C/C(=N\Nc2ccccc2)c2ccc(O)cc2O)cs1	50.1µM	?	?	50.1µM	4.47µM
COc1ccc(N2CCN(C(=O)CSc3nnc4n3C(C)(C)Cc3ccccc3-4)CC2)cc1	?	.	.	.	?
COc1cc(NC(=O)c2c(C)nn(-c3ccc(F)cc3)c2-n2cccc2)cc(OC)c1	.	/	.	.	.
CCS(=O)(=O)NCc1cn2c(C)csc2n1	.	.	.	.	.
CCN(CC)Cc1cc(Nc2c3ccccc3nc3c4ccccc4n(C)c23)cc(CN(CC)CC)c1O	/	/	?	45µM	/
Cc1ccc(OCC(=O)N(C)CC(=O)Nc2ccc(N3CCOCC3)cc2)cc1	.	.	.	.	.[0.501 µM]
COc1cc2[nH]c(=S)n(CCCN3CCOCC3)c(=O)c2cc1OC	.	/	.	25.1µM	?
Cc1ccc(C)c(Nc2nn3c(=O)c4ccc(C(=O)NCc5cccs5)cc4nc3s2)c1	.	/	.	.	.
CC(C)(C)N/N=C/c1cc(Cl)cc([N+](=O)[O-])c1O	?	.	.	?	.
O=C(CN1CCCCCC1)N/N=C/c1cccc(Cl)c1Cl	56µM	.	?	10µM	?
CCOC(=O)c1c(NC(=O)CN2CCN(C(=O)c3ccco3)CC2)sc(C)c1C	.	/	.	.	.
COC(=O)c1c(NC(=O)c2ccco2)sc(C)c1C	.	.[11.4 µM]	.	.	?
COc1cccc(C=Nc2cc(C(C)C)c(O)cc2C)c1O	/	/	79µM	56µM	/
Cc1cccc2sc(N(Cc3cccnc3)C(=O)C3COc4ccccc4O3)nc12 (configuration not stated)	.	/	.	.	.
COc1ccc(NC(=O)CS(=O)(=O)c2cn(CC(=O)N3CCOCC3)c3ccccc23)cc1OC	.	/	.	.	35µM
CC(Sc1nncn1C)C(=O)Nc1ccc(S(N)(=O)=O)cc1 (configuration not stated)	.	.	.	.[11.4 µM]	/
CC1CCN(CCCCOc2ccc(C(C)(C)C)cc2)CC1	?	/	?	20µM	39.8µM
CC1=NN(c2ccccc2)C(=O)C1N=Nc1ccccc1 (configuration not stated)	3.16µM	.	?	?	0.891µM

Screens from PubChem BioAssay.
